# Source: PubChem BioAssay (NCATS)
# “And” between values parts separate entries of the source, which are not always exact repeats. Equal values may be shown once. A number with no mark means an inactive call. Results filed as inconclusive are left out. Where a call stands in place of a potency, no number is given. The source made the active and inactive calls. Unless noted, calls come from the whole dose curve; as a rule, active = well fitted curve in the direction sought with a large enough effect; inconclusive = small, poorly fitted or top-dose-only effect, or another doubt; inactive = no such curve, though single readings can be large; an effect the other way counts as inactive or inconclusive. Bridge positions count the residues as written; N and C are the ends. Square brackets hold non-standard residues; d marks the D form. Peptide text beside a SMILES is read from it. * marks the point of attachment. Octanoyl(6-Me) = CCC(C)CCCCC(=O)*; Dab = NCC[CH](N)C(=O)O
# What was measured:
# [1] = qHTS Assay for Identifying Gametocytocidal Compounds (AID 743244); note: potency is the fitted concentration of half-maximal effect;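 for max response: actives lower the fluorescent signal which means gametocytes are killed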; settings: P. falciparum 3D7 stage III-V gametocytes, alamarBlue, 72 h; max response: active compounds read low
# Procedure, shortened: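 Fluorescence at Ex 525/Em 598 nm, recorded 24 h after alamarBlue addition, reports residual metabolic activity of 3D7 gametocytes (stages III–V) following 72 h compound exposure at 37 °C, 5% CO2.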
# [2] = target: Peroxisome proliferator-activated receptor gamma (Homo sapiens) (UniProt P37231); experiment: qHTS assay for small molecule antagonists of peroxisome proliferator-activated receptor gamma signaling (AID 588537; active = well fitted inhibition curve with a large enough effect in the signal ratio, with a control signal flat, not every such curve was filed as active; the % refers to the signal ratio;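 note: reporter cells co-stimulated with 50 nM rosiglitazone agonist during compound treatment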)
# Procedure, shortened: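 Cell-based beta-lactamase assay; GW9662 served as the antagonist control. Stimulation used rosiglitazone, final 50 nM, 16 h, 37 C.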
# [3] = Confirmation and Secondary Assay for Modulators of Hemoglobin Beta Chain Splicing at IVS2 654 locus (AID 910);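 note: HeLa cells stably carrying EGFP split by mutant beta-globin IVS2-654 intron; per-well total GFP intensity by laser scanning cytometry after 2-day treatment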
# Procedure, shortened: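 Readout: per-well total peak green fluorescence (488 nm ex, 500–520 nm em) from objects 5–250 µm, reflecting correct splicing of an EGFP-654 reporter. Compounds were applied for 2 days at 37 °C to overnight-plated HeLa EGFP-654 cells; controls were DMSO and 500 nM IVS2-654 PNA.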
# [4] = Confirmation and Secondary Assay for Modulators of Hemoglobin Beta Chain Splicing at IVS2 705 locus (AID 930);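 note: HeLa cells stably expressing the EGFP-705 splicing reporter; series mostly up to about 46 µM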
# Procedure, shortened: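 Restored EGFP fluorescence after 2-day compound exposure reports splicing correction in IVS2-705 EGFP reporter HeLa cells; positive control was 500 nM splice-blocking PNA oligo. Signal measured as well total peak GFP intensity (488 nm excitation).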
# [5] = Cellular Toxicity (caspase-3) SK-N-SH (AID 661);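 note: cells exposed to compound for 16 hours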
# Procedure, shortened: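 Luminescent Caspase-Glo 3/7 read-out after 16 hr compound exposure of SK-N-SH neuroblastoma cells at 37 °C. Signal increase normalized to DMSO (basal) and 10 uM staurosporine (100%); AC50 from Hill equation fits of qHTS concentration-response data.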
# [6] = Cell Viability - LYMP2-003 (AID 965);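 note: cells exposed to compounds for 24 h before reading; nearly all actives have a fitted effect of over 50% in size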
# Procedure, shortened: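 Acute cytotoxicity is scored as a concentration-dependent drop in intracellular ATP, measured by luciferase luminescence in human lymphoblastoid cells treated for 24 hours at 37 C. AC50 values derive from Hill-equation modelling.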
# [7] = Cell Viability - LYMP2-020 (AID 986);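 note: series mostly up to about 92 µM; cells exposed to compound for 24 h at 37 °C; nearly all actives have a fitted effect of over 55% in size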
# Procedure, shortened: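 qHTS, 2500 cells/well; 5 hr then 24 hr compound exposure, 37 C; CellTiter-Glo luminescence after 30 min RT; ATP decrease taken as cytotoxicity; AC50 via Hill equation; tetraoctylammonium bromide positive control.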
# [8] = target: Peroxisome proliferator-activated receptor gamma (Homo sapiens) (UniProt P37231); experiment: qHTS assay for small molecule agonists of peroxisome proliferator-activated receptor gamma signaling (AID 588536; active = well fitted curve in the direction sought with a large enough effect in the signal ratio, with a control signal flat, not every such curve was filed as active; the % refers to the signal ratio)
# Procedure, shortened: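 Compound treatment: 16 h, 37 C, HEK293 GeneBLAzer cells. Detection: CCF4, 2 h RT. Values: Hill-fit EC50, efficacy as % of 2 uM rosiglitazone.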
# [9] = target: Cytochrome P450 1A2 (Homo sapiens) (UniProt P05177); experiment: p450-cyp1a2 (AID 410; calls by dose curve; note: potency is the fitted concentration of half-maximal effect)
# Procedure, shortened: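 20nM CYP1A2, 100uM Luciferin-ME (=Km), 100mM KPO4; cpd 10 min RT; +NADPH regen, 60 min RT; stop/detect 20 min; luminescence. Normalized to furafylline 57 uM = full inhibition.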
# [10] = target: Glucocorticoid receptor (Homo sapiens) (UniProt P04150); experiment: GR-GFP Redistribution (AID 450;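 active = compounds whose dose series gives a full or clear partial fitted curve of increased nuclear translocation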; note: potency is the fitted concentration of half-maximal effect); settings: U2OS GR-GFP nuclear translocation, laser cytometry, 2 h
# [11] = target: Glucocorticoid receptor (Homo sapiens) (UniProt P04150); experiment: GR-EFC Redistribution (AID 451; calls by dose curve; note: potency is the fitted concentration of half-maximal effect); settings: CHO-K1 GR-EFC translocation, beta-gal luminescence, 2 h
# Procedure, shortened: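 Translocation of GR-ED fusion to nuclear EA restores b-gal, read by luminescence after 1 h room-temperature detection. Engineered CHO-K1 biosensor cells, 1,000/well, exposed 2 h at 37 C to titrations up to 46 uM final.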
# [12] = target: Cytochrome P450 2C9 (Homo sapiens) (UniProt P11712); experiment: qHTS Assay for Inhibitors and Substrates of Cytochrome P450 2C9 (AID 883); note: potency is the fitted concentration of half-maximal effect; nearly all actives have a fitted effect of over 60% in size
# Procedure, shortened: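 Luminescent read-out of deoxyluciferin hydroxylation, normalized to 57uM sulphaphenazole (AC100). Reaction: 10nM enzyme, 100uM Luciferin-H (equal to KM), 25mM KPO4, 10 min compound preincubation, then 60 min with NADPH regeneration, both at 37C.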
# [13] = target: Cytochrome P450 3A4 (Homo sapiens) (UniProt P08684); experiment: qHTS Assay for Activators of Cytochrome P450 3A4 (AID 885); note: nearly all actives have a fitted effect of over 65% in size
# Procedure, shortened: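 CYP3A4 activity: Luciferin-PPXE O-dealkylation, 25uM substrate, 200mM KPO4, RT throughout. Read-out is luciferase luminescence; higher values reflect activation.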
# [14] = target: Cytochrome P450 2D6 (Homo sapiens) (UniProt P10635); experiment: qHTS Assay for Inhibitors and Substrates of Cytochrome P450 2D6 (AID 891);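 note: luciferin methyl ether substrate demethylated by CYP2D6 with NADPH regeneration; nearly all actives have a fitted effect of over 60% in size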
# Procedure, shortened: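 Luminescent read-out of luciferin formed by 5 nM human CYP2D6 demethylating 30 uM Luciferin-ME EGE (Km level) over 60 min at room temperature after NADPH regeneration addition. Data normalized to full inhibition by 1.43 uM quinidine.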
# [15] = target: Androgen receptor (Homo sapiens) (UniProt P10275); experiment: qHTS assay for small molecule agonists of androgen receptor signaling (AID 588515; active = well fitted curve in the direction sought with a large enough effect in the signal ratio, with a control signal flat; the % refers to the signal ratio); settings: AR-UAS-bla HEK293, beta-lactamase ratio, agonist 16 h; active compounds read high
# Procedure, shortened: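 Stimulation of an AR-responsive β-lactamase reporter in GripTite HEK293 cells was measured after 16 h compound exposure at 37 °C, via CCF4 fluorescence after 2 h RT. EC50 from Hill fits, normalized to R1881 at 30 nM.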
# [16] = target: Androgen receptor (Homo sapiens) (UniProt P10275); experiment: qHTS assay for small molecule antagonists of androgen receptor signaling (AID 588516; active = well fitted curve in the direction sought with a large enough effect in the signal ratio, with a control signal flat, not every such curve was filed as active; the % refers to the signal ratio)
# Procedure, shortened: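 Antagonist-mode qHTS: inhibition of R1881 (10 nM)-driven beta-lactamase expression in GripTite HEK 293 cells is measured after 16 h; values are Hill-derived IC50s normalized between R1881 and DMSO wells.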
# [17] = qHTS assay to identify small molecules that stimulate interleukin-8 (IL-8) secretion (AID 651758; active = well fitted activation curve with a large enough effect in the signal ratio; the % refers to the signal ratio)
# Procedure, shortened: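 Secreted IL-8 measured homogeneously by TR-FRET (two labelled anti-IL-8 antibodies, 1-3 h at room temperature) after a 16 h, 37 C compound treatment of THP-1 cells at 2000 cells/well.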
# [18] = Cell Viability - LYMP2-004 (AID 966);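 note: cells exposed to compound for 24 h; nearly all actives have a fitted effect of over 65% in size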
# Procedure, shortened: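 Luminescent ATP read-out (CellTiter-Glo, 30 min RT) after 24 hr compound exposure at 37 C; 2500 lymphoblastoid cells/well, complete medium. Decrease in ATP = cytotoxicity; AC50 from standard Hill model.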
# Cytochrome P450 3A4 (Homo sapiens), sequence (P08684 whole entry, looked up): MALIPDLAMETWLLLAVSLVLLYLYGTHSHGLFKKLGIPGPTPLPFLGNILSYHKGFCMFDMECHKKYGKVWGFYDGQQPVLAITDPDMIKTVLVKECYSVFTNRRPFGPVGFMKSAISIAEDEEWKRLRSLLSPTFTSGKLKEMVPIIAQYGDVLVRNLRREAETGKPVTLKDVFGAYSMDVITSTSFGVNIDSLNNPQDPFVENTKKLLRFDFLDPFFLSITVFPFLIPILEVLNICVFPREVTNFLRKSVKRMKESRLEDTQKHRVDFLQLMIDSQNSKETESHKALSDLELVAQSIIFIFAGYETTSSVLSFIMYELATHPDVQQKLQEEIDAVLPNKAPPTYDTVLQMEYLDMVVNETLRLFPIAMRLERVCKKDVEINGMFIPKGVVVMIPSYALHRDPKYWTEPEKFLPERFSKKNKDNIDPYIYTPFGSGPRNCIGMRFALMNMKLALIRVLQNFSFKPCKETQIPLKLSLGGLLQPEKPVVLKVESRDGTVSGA
# Peroxisome proliferator-activated receptor gamma (Homo sapiens), sequence (P37231 whole entry, looked up): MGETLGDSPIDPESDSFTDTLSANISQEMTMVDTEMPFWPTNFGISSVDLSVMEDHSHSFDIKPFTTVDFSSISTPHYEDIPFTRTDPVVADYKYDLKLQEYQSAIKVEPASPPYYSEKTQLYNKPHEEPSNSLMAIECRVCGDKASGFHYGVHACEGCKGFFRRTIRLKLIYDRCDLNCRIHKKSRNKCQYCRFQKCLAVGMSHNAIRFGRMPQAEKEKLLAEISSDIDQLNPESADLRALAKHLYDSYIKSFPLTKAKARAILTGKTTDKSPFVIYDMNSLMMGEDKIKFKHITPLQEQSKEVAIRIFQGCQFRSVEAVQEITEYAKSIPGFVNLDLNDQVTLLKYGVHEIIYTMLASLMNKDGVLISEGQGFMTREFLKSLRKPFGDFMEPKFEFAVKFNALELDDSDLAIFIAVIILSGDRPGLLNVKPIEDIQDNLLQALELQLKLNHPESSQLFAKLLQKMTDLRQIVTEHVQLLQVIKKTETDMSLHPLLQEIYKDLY
# Androgen receptor (Homo sapiens), sequence (P10275 whole entry, looked up): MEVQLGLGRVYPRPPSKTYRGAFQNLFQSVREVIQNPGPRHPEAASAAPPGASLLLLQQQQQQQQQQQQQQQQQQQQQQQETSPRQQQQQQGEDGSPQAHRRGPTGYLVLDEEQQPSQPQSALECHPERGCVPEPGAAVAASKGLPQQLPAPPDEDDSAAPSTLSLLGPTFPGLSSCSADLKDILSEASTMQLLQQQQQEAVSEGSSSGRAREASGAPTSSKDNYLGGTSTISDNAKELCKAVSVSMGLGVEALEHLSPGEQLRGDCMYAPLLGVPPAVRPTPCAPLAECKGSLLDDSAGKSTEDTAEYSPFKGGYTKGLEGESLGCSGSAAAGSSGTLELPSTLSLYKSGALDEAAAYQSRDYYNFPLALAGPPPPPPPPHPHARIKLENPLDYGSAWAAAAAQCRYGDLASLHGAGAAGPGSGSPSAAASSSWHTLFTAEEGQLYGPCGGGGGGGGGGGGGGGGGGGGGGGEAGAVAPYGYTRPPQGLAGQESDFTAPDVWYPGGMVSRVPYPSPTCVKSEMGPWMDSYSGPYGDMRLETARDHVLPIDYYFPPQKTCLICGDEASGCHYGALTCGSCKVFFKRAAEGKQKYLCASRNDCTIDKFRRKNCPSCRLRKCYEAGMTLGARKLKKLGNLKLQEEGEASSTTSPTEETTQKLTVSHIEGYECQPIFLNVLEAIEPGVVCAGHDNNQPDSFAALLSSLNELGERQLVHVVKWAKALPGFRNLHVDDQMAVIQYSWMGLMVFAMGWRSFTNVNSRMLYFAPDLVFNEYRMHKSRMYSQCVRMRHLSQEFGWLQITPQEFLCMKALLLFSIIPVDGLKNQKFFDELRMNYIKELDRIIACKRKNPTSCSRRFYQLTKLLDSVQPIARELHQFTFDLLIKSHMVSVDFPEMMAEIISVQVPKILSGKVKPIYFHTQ
# Glucocorticoid receptor (Homo sapiens), sequence (P04150 whole entry, looked up, the tested form may be a part): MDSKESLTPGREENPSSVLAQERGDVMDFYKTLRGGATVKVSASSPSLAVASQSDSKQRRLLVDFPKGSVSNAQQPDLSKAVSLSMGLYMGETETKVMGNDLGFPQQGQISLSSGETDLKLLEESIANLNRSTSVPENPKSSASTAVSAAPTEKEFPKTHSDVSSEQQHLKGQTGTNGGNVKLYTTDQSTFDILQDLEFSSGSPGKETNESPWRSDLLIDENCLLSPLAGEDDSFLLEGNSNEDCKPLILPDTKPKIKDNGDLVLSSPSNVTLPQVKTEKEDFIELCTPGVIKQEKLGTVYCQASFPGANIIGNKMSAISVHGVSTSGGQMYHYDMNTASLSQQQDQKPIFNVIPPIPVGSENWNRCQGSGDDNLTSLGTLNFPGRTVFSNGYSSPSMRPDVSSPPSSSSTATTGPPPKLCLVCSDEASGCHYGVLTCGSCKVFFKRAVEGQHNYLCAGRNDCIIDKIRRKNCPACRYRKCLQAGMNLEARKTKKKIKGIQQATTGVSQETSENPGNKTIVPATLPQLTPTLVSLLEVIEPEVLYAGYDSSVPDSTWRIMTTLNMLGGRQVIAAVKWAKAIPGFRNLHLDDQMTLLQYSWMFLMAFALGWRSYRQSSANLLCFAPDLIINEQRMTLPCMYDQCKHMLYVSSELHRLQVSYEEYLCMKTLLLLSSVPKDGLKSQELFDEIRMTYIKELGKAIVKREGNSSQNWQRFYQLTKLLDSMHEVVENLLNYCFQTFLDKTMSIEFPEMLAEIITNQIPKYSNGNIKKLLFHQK
# Cytochrome P450 2C9 (Homo sapiens), sequence (P11712 whole entry, looked up): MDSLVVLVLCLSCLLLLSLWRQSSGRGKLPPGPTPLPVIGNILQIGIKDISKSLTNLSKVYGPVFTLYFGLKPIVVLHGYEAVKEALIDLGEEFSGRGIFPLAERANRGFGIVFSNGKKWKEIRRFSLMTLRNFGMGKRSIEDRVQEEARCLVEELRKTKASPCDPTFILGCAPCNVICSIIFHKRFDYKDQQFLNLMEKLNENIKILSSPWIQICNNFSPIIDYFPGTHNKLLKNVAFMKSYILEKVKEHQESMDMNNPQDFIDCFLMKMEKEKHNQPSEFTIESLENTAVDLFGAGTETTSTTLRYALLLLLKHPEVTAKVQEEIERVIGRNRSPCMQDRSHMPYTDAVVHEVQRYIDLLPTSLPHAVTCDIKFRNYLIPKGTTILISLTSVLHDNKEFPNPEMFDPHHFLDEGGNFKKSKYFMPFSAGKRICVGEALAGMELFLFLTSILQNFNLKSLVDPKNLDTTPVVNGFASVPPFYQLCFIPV
# Cytochrome P450 1A2 (Homo sapiens), sequence (P05177 whole entry, looked up): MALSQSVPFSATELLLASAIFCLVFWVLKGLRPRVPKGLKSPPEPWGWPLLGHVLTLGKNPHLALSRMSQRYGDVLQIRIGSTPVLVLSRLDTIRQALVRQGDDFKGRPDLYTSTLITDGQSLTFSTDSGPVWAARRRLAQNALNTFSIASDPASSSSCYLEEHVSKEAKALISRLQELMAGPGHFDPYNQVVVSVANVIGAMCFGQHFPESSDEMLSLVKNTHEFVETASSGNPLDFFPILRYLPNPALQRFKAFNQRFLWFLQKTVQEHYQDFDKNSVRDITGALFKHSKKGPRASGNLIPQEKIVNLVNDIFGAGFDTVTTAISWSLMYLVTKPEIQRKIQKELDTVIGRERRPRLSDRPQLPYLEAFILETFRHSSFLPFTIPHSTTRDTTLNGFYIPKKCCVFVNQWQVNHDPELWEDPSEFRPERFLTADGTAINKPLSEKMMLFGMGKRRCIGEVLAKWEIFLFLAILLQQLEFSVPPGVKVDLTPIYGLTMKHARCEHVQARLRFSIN
# Cytochrome P450 2D6 (Homo sapiens), sequence (P10635 whole entry, looked up): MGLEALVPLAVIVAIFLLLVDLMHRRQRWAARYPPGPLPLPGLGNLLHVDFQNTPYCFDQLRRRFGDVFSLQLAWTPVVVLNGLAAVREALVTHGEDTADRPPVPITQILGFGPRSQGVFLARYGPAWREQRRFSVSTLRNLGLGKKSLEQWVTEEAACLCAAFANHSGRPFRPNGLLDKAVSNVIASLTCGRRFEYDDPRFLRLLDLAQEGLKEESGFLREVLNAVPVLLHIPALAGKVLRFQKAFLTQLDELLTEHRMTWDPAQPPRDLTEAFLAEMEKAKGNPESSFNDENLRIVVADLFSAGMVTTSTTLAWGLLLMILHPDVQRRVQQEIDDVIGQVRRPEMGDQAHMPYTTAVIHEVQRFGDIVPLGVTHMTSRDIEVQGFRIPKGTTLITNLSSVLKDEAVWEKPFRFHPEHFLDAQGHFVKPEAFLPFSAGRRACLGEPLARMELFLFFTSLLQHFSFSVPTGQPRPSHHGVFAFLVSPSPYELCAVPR
structure (smiles),measurement,setting,value
N=C(N)c1ccc(OCCCOc2ccc(C(=N)N)cc2Br)c(Br)c1,Potency,[1],7.08 µM (active)
Cc1cccc(O)c1,outcome,[2],inactive
CCC(C)CCCCC(=O)NC(CCN)C(=O)NC(C(=O)NC(CCN)C(=O)NC1CCNC(=O)C(C(C)O)NC(=O)C(CCN)NC(=O)C(CCN)NC(=O)C(CC(C)C)NC(=O)C(Cc2ccccc2)NC(=O)C(CCN)NC1=O)C(C)O (configuration not stated) ({Octanoyl(6-Me)}-[Dab]T[Dab][Dab][Dab]FL[Dab][Dab]T; lactam 4-C; configuration not given here),Potency,[3],inactive
same,Potency,[4],inactive
CCCCCCCCCCCCC[N+](C)(C)Cc1ccccc1,Potency,[3],inactive
same,Potency,[4],inactive
O=S(=O)(O)c1ccccc1,outcome,[5],inactive
same,Potency,[6],inactive
same,Potency,[7],inactive
O[C@@H]([C@H](O)[C@@H](O)CBr)[C@@H](O)CBr,outcome,[8],inactive
CC1(C)S[C@@H]2[C@H](NC(=O)COc3ccccc3)C(=O)N2[C@H]1C(=O)O,outcome,[8],inactive
O=c1cc(-c2cccc(O)c2)oc2c(O)c(O)ccc12,Potency,[9],0.1 µM (active)
same,Potency,[10],> 46 µM
same,Potency,[11],> 46 µM
same,Potency,[12],1.58 µM (active)
same,outcome,[13],inactive
same,Potency,[14],inactive
N[C@@H](C(=O)N[C@@H]1C(=O)N2C(C(=O)O)=C(Cl)CC[C@H]12)c1ccccc1,max response,[1],3.49%
O=C(O)c1ccccc1C(c1ccc(O)cc1)c1ccc(O)cc1,Potency,[7],inactive
same,activation,[15],7.12% and 7.97%
same,outcome,[16],inactive
c1ccc2scnc2c1,outcome,[5],inactive
same,Potency,[6],inactive
same,outcome,[8],inactive
same,Potency,[17],inactive
Cc1c(N=C=O)cccc1N=C=O,Potency,[18],inactive
same,activation,[15],-8.11% and -0.971%
same,outcome,[16],inactive
same,outcome,[2],inactive
Nc1nc(-c2ccc(Cl)c(Cl)c2)c(-c2ccncc2)s1,outcome,[13],inactive
COC(=O)CCCCC(=O)OC,Potency,[6],inactive
same,outcome,[2],inactive
same,Potency,[17],inactive
COc1cc(/C=C/C(=O)N2CCC=CC2=O)cc(OC)c1OC,outcome,[13],inactive
same,Potency,[3],inactive
same,Potency,[4],inactive
O=C(O)c1ccc(O)cc1O,Potency,[17],inactive
